# Source: PubChem BioAssay (National Center for Advancing Translational Sciences (NCATS))
# JMJD2A Tudor: JMJD2A Tudor domain (human) inhibition; AID 504339; Potency, µM (titrated, usually from 114 µM), inactives show at the top dose activity change, negative = inhibition, usual class: inhibitors; actives 4.4% (n = 390,000); AlphaScreen JMJD2A-Tudor / H3K4me3 peptide binding; O75164; note: % is set by controls: 0 for no effect and ±100 for the full control effect; nearly all actives have a fitted effect of over 50% in size
# BAZ2B block: BAZ2B (human) inhibition | AID 504333 | AlphaScreen BAZ2B-H3K14Ac peptide displacement | Potency, µM (doses to about 114 µM), without a hit: top-dose activity change, negative = inhibition, actives largely listed as inhibitors | actives 4.4% (n = 360,000) | Q9UIF8; note: % is set by controls: 0 for no effect and ±100 for the full control effect; nearly all actives have a fitted effect of over 60% in size
#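 AlphaScreen luminescence quantifies BAZ2B engagement of H3K14Ac peptide; the protein and biotinylated peptide are both at 50 nM final, buffer PBS pH 7.4 with 0.01% Tween-20, all steps at room temperature.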
# L3MBTL1 inh: inhibitors of human L3MBTL1; Q9Y468; actives 0.66% (n = 230,000); Potency, µM (doses to about 57.1 µM), without a hit: top-dose activity, negative = inhibition, most hits filed as inhibitors; AlphaScreen L3MBTL1–H3K9me1 peptide binding; note: % is set by controls: 0 for no effect and ±100 for the full control effect; nearly all actives have a fitted effect of over 60% in size
#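 L3MBTL1 50 nM + b-AHA-H3(1-15)K9me1 75 nM, 30 min RT; compound added, 30 min RT; streptavidin donor/Ni-chelate acceptor beads 10 ug/mL each final, 30 min RT dark; AlphaScreen read.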
# G9a block: blocks human histone lysine methyltransferase G9a | G9a H3K9 monomethylation, AlphaScreen, 2 h | Potency, µM (top dose mostly 102 µM), for the others: top-dose activity, negative = inhibition, usual class: inhibitors | actives 8.8% (n = 350,000) | AID 504332; note: % is set by controls: 0 for no effect and ±100 for the full control effect; nearly all actives have a fitted effect of over 75% in size
#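 Using a bead-based AlphaScreen, monomethylated H3K9 product from 2 h room-temperature reactions (G9a 20 nM, peptide 500 nM, SAM 20 uM) was detected with 0.5 ug/mL rabbit anti-H3K9me1 antibody.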
# HP1b chromo inh: HP1-beta chromodomain-methylated histone interaction inhibition | AlphaScreen HP1-beta / biotin-H3K9me3 peptide binding | AID 540317 | Potency, µM (highest dose often 114 µM), for inactives: at the highest dose activity change, negative = inhibition, hits mostly inhibitors | actives 0.56% (n = 390,000); note: nearly all actives have a fitted effect of over 70% in size
#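 HP1-beta protein (50 nM final) preincubated 30 min at room temperature with biotinylated H3(1-18)K9me3 peptide (50 nM) in PBS pH 7.4, 0.01% Tween-20, then compound added for 30 min. AlphaScreen streptavidin donor/nickel chelate acceptor beads (10 ug/mL final), 30 min dark, luminescence read.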
# Active calls of the source: *; u = inconclusive; x = no result given; ! = not active in a repeat; [ ] = remark or other dose. Shown are actives, neighbours in structure and some others; about 11% of the full set was active somewhere. Calls come from the whole dose curve; as a rule, active = well fitted inhibition curve with a large enough effect; inconclusive = small, poorly fitted or top-dose-only effect; inactive = no such curve, though single readings can be large or run the other way. Potency is the fitted concentration of half-maximal effect.
SMILES,JMJD2A Tudor,BAZ2B block,L3MBTL1 inh,G9a block,HP1b chromo inh
NNS(=O)(=O)c1ccc(Sc2ccccn2)c([N+](=O)[O-])c1,-20%,-14%,-5%,40µM*,31%
Cc1ccc(-c2cc(C(F)F)n3ncc(C(=O)N4CCc5ccccc5C4)c3n2)cc1,24%,-2%,5%,5%,79%
Cc1c(C(c2ccc(F)cc2)c2c(O)c3ccccc3oc2=O)c(=O)n(-c2ccccc2)n1C (stereo unspecified),-13%,-21%,13%,-22%[59 µM],21%
CC(N)Cc1c[nH]c2ccc(O)cc12 (stereo unspecified),-17%,x,x,7.9µM*,39%
CCC(=O)N1N=C(c2c(O)n(C)c(=O)n(C)c2=O)CC1c1ccccc1 (stereo unspecified),-13%,-16%,1%,25µM*,48%
Cc1ccc2c(c1)CC1(CN2C)C(=O)NC(=O)N(CCC2=CCCCC2)C1=O (stereo unspecified),-13%,-31%,-4%,10µM*,32%
CC1(C)c2[nH]c3ccccc3c2C[C@@H]2C(=O)N(Cc3ccccc3F)C(=O)N21,u,x,x,x,2%
Cc1cc(OC(C)C(=O)NCc2ccncc2)c2c3c(c(=O)oc2c1)CCC3 (stereo unspecified),-17%,-20%,x,41%,95%
O=C(C(=C1N(Cc2ccc(Cl)nc2)CCN1Cc1ccc(Cl)nc1)[N+](=O)[O-])C(Cl)Cl,0%,-11%,x,u,55%
Cc1cc(OCC(=O)N[C@@H](Cc2ccccc2)C(=O)O)c2c3c(c(=O)oc2c1)CCC3,-10%,-7%,x,16%[12.7 µM],52%
CN1CCN(Cc2ccc(Br)s2)CC1,5.6µM*,u,x,4µM*,u
CN(C)CCC=C1c2ccccc2CCc2ccccc21,-3%,-30%,-23%,-20%[59 µM],15%
CN(C)c1ccc(/C=C/C=C2/C(=O)NC(=O)N(c3ccccc3)C2=O)cc1,u,13µM*,u,16µM*,16µM*
COc1ccc(/C=C/C(=O)c2c(O)n(CCC3=CCCCC3)c(=O)[nH]c2=O)cc1,-32%,0%,8%,13%[59 µM],31%
O=C(CN1CCOCC1)c1ccc2cc[nH]c2c1,-30%,4%,10%,32µM*,28%
CCN1CCc2ccccc2C1,-13%[11.4 µM],-8%,-11%,u,38%
O=c1[nH]c(=S)n(C2CC2)c(O)c1C=Nc1ccc2c(c1)OCO2,-12%,3%,x,71µM*,32%
CC[N+](C)(CC)CCCOC(=O)C(O)(c1ccccc1)C1CCCCC1 (stereo unspecified),40µM*,-28%,10%,u,u
O=c1[nH]c(=S)n(Cc2ccco2)c(O)c1C=NCc1cccs1,u,5µM*,x,3.5µM*,u
COc1ccc(C(c2c(O)c3ccccc3oc2=O)c2c(C)n(C)n(-c3ccccc3)c2=O)cc1 (stereo unspecified),-23%,-1%,3%,-5%[59 µM],10%
CNc1cc(Cl)c2nonc2c1[N+](=O)[O-],-23%,-31%,0%,25µM*,-14%
c1ccc(N=Nc2ccccc2)cc1,x,x,x,-44%[2.33 µM],x
CNCC(O)c1cccc(OC(=O)c2ccccc2C)c1 (stereo unspecified),26%[11.4 µM],-1%,-2%,56µM*,54%
O=C(Cc1ccc(Cl)c(Cl)c1)N1CCCCC1CN1CCCC1 (stereo unspecified),x,x,x,27µM*,x
COCC(=O)N1CCC2(CCCN(Cc3ccncc3)C2)CC1,x,x,x,-4%[12.7 µM],x
SMILES,JMJD2A Tudor,BAZ2B block,L3MBTL1 inh,G9a block,HP1b chromo inh
CN1CCC[C@H]1c1cccnc1,u,-5%,11%,14µM*!,24%
CCn1ncc(-c2ccnc3cc(C(=O)O)nn23)c1C,25µM*,32µM*,16µM*,u,15%
CCC(C)N1C(=O)/C(=C\c2ccc(N3CCCCCC3)cc2)C(=O)NC1=S (stereo unspecified),u,45µM*,-7%,3.5µM*,u
CCC[N+]12CCC(CC1)C(C(O)(c1ccccc1)c1ccccc1)C2 (stereo unspecified),-2%,-3%,1%,-19%,40%
N#CC(C#N)=NNc1ccc(S(N)(=O)=O)cc1,-19%[11.4 µM],u,x,-1%[12.7 µM],35µM*
CC(C)n1c(/C=C\[C@@H](O)C[C@@H](O)CC(=O)O)c(-c2ccc(F)cc2)c2ccccc21,x,x,x,12%[21.5 µM],x
CCCCCCCCc1[se]c2ccccc2c1[Se]c1ccccc1,x,x,x,-2%[59 µM],x
COc1ccc(C(=O)CN2CCCCC2)cc1,-3%,-13%,-13%,u,38%
Cn1c(O)c(/C=N/NC(=O)c2ccncc2)c(=O)[nH]c1=S,79µM*,18%,8%,x,56%
CC(=O)O[C@H]1C[C@H](O[C@H]2[C@@H](O)CC(O[C@H]3[C@@H](O)C[C@H](O[C@H]4CC[C@@]5(C)[C@H](CC[C@@H]6[C@@H]5CC[C@]5(C)[C@@H](C7=CC(=O)OC7)CC[C@]65O)C4)O[C@@H]3C)O[C@@H]2C)O[C@H](C)[C@H]1O[C@@H]1O[C@H](CO)[C@@H](O)[C@H](O)[C@H]1O (stereo partly specified),x,x,x,-6%[12.7 µM],x
CCOP(=O)(C1=C(O)C(=O)C(C(C)(C)C)=CC1=O)c1ccccc1 (stereo unspecified),-21%,-24%,x,56µM*,17%
COc1ccccc1CN1CCCC2(CCN(C(=O)Oc3ccccc3)CC2)C1,x,x,x,-5%[12.7 µM],x
CCCCCCCCCOc1ccc2[nH]cc(CCN)c2c1,x,35µM*,x,16µM*!,x
CN1C(=O)C(c2ccc([N+](=O)[O-])cc2[N+](=O)[O-])C(=O)N(C)C1=O,u,50µM*,x,8%[2.33 µM],18%
Cc1nc2ccccc2n1C1CCN(Cc2nnnn2CCc2ccccc2)CC1,u,u,-3%,50µM*,11%
COC(=O)[C@H]1[C@H]2C[C@@H]3c4[nH]c5cc(OC)ccc5c4CCN3C[C@H]2C[C@@H](OC(=O)/C=C/c2cc(OC)c(OC)c(OC)c2)[C@@H]1OC,28µM*,u,u,8.9µM*,-22%
COc1ccc2c(c1)NP(=S)(c1ccccc1)N2C (stereo unspecified),50µM*,x,x,x,35µM*
CN1C(=O)C(Cc2ccsc2)C(=O)N(C)C1=O,-10%,-31%,u,11µM*,64%
O=C1CSC(c2ccccc2Cl)c2cc(Cl)ccc2N1 (stereo unspecified),x,x,x,11%[59 µM],x
